For part of these data: Potency and affinity values are given separately.

Holding throughout (set-up): scale not given: direction of the effect not stated beside the values
Assay [1] concerns the target Protein translocase subunit SecA (Escherichia coli (strain K12)) (UniProt P10408). In words: Assay to Identify E. coli SecA ATPase Inhibitors. Format: functional. The following applies: 30 µM.
In assay [2] the target is T1, Ubiquitin-activating enzyme e1, putative (Leishmania donovani (strain BPK282A1)) (UniProt E9BSI1).
T1 sequence (whole entry): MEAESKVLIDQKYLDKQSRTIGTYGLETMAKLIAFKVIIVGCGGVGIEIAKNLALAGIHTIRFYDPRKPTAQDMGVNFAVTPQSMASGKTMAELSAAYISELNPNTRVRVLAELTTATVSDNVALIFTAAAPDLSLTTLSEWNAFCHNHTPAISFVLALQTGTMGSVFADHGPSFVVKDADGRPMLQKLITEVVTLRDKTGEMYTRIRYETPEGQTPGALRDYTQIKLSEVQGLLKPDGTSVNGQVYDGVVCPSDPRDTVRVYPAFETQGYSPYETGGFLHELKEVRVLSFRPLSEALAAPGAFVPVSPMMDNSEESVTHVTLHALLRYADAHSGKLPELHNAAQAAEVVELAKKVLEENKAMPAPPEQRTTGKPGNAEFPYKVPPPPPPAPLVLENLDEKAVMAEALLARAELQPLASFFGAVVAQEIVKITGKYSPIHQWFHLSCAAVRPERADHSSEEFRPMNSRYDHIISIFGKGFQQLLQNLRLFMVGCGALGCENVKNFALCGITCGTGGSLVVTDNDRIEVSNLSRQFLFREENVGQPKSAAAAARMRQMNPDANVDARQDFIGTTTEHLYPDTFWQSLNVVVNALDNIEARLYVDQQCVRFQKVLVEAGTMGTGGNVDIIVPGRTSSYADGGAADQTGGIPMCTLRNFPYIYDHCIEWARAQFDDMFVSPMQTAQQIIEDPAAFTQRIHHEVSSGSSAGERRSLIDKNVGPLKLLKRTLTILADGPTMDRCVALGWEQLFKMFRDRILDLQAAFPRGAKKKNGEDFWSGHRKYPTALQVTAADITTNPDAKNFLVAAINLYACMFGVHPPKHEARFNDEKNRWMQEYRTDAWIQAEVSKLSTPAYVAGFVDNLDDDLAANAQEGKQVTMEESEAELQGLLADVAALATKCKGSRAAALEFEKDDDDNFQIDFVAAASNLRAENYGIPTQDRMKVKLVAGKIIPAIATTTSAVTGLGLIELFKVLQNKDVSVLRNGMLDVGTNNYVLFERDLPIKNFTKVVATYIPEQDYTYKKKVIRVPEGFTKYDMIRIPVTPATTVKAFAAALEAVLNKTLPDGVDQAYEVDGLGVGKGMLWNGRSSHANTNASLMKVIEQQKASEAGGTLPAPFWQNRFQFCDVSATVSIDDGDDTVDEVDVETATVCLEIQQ
In words: Leishmania donovani Ubiquitin Activating Enzyme (LdE1). The conditions noted are these: 30 µM. Type of assay: functional.

Assay [3] addresses Sialic acid-binding Ig-like lectin 9 (Homo sapiens) (UniProt Q9Y336). In words: Hs-Siglec9 ALPHAscreen SOP 20170721. The conditions noted are these: 10 µM.
In another assay the test system is Trypanosoma cruzi. In words: Trypanosoma cruzi phosphomannomutase and mannose-1-phosphate guanylyltransferase assay. The following applies: 10 µM. Format: functional.
For assay [4], the target named is T2, Arginase-2, mitochondrial (Homo sapiens) (UniProt P78540).
T2 sequence (whole entry): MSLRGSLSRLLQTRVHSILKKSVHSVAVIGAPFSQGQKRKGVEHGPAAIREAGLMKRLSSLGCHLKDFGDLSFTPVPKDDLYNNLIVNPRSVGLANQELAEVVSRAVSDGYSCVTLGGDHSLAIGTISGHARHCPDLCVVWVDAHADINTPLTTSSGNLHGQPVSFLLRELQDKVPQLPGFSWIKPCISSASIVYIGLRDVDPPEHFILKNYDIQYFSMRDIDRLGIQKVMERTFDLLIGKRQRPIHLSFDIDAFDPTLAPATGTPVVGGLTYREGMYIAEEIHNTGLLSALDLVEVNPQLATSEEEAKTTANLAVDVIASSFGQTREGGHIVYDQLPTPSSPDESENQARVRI
In words: in vitro enzyme assay to detect the production of urea directly proportional to the activity of Arginase II. Also: in the data most compounds retested in dose-response had high values. The following applies: 33.3 µM. Format: functional.

Assay [5] deals with T3, Proteasome subunit beta (Trypanosoma cruzi) (UniProt O96673).
T3 sequence (whole entry): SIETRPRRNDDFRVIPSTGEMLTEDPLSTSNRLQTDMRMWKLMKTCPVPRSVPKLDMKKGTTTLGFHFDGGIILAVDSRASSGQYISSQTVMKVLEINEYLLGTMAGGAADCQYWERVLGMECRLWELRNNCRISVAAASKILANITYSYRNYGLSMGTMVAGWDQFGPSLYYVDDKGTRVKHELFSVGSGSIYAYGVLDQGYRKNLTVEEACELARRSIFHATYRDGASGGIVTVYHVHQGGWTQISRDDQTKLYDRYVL
In words: Trypanosoma cruzi proteasome chymotrypsin-like activity (TcProtChymo) assay. Also: in the data most compounds retested in dose-response had high values. The conditions noted are these: 9.37 µM. Format: functional.

The species entered for the next assay is Homo sapiens. Briefly: To identify inhibition of the IFN signalling (Jak-Stat) pathway via expression of an eGFP reporter gene under the control of an IFN-stimulated response element (ISRE) containing MxA promoter. The conditions noted are these: 30 µM. Format: functional. (Reporter assays use an easily measured gene product as a stand-in for the process of interest.)

The target in assay [6] is T4, Tyrosyl-tRNA synthetase, putative (Trypanosoma cruzi (strain CL Brener)) (UniProt Q4DSP6).
T4 sequence (whole entry): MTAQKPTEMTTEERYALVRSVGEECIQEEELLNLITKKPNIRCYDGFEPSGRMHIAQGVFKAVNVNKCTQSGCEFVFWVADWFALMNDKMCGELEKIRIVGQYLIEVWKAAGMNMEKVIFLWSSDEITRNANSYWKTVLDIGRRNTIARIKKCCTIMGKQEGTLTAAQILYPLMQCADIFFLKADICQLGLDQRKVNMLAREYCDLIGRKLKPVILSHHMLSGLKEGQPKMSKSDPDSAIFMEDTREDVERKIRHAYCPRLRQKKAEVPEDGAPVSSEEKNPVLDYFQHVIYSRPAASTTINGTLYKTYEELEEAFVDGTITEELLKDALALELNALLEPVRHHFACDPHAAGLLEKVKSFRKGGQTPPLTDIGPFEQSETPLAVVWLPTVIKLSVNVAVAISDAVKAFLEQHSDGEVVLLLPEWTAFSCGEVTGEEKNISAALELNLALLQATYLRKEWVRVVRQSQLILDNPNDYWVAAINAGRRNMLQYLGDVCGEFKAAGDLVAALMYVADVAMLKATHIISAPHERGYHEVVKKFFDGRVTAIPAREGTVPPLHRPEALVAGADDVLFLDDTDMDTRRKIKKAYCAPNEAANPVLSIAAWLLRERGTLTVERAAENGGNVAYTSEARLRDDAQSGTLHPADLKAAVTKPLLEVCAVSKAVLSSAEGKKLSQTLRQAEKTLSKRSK
Briefly: Trypanosoma cruzi tyrosyl tRNA synthetase (TcYRS) _High Tyrosine SOP. Also: in the data most compounds retested in dose-response had high values. The following applies: 30 µM. Format: functional.

Assay [7] deals with T4, Tyrosyl-tRNA synthetase, putative (Trypanosoma cruzi (strain CL Brener)). In words: Trypanosoma cruzi tyrosyl tRNA synthetase (TcYRS) SOP. Type of assay: functional. The following applies: 30 µM.
The target of assay [8] is Chromo domain-containing protein 1 (Saccharomyces cerevisiae (strain ATCC 204508 / S288c) (Baker's yeast)) (UniProt P32657). In words: ScCHD-1 Enzyme Inhibition Assay. Also: in the data most compounds retested in dose-response had high values. The conditions noted are these: 30 µM. Type of assay: functional.
Chain of Chromo domain-containing protein 1 (Saccharomyces cerevisiae (strain ATCC 204508 / S288c) (Baker's yeast)) (P32657 whole entry, the tested form may be a part): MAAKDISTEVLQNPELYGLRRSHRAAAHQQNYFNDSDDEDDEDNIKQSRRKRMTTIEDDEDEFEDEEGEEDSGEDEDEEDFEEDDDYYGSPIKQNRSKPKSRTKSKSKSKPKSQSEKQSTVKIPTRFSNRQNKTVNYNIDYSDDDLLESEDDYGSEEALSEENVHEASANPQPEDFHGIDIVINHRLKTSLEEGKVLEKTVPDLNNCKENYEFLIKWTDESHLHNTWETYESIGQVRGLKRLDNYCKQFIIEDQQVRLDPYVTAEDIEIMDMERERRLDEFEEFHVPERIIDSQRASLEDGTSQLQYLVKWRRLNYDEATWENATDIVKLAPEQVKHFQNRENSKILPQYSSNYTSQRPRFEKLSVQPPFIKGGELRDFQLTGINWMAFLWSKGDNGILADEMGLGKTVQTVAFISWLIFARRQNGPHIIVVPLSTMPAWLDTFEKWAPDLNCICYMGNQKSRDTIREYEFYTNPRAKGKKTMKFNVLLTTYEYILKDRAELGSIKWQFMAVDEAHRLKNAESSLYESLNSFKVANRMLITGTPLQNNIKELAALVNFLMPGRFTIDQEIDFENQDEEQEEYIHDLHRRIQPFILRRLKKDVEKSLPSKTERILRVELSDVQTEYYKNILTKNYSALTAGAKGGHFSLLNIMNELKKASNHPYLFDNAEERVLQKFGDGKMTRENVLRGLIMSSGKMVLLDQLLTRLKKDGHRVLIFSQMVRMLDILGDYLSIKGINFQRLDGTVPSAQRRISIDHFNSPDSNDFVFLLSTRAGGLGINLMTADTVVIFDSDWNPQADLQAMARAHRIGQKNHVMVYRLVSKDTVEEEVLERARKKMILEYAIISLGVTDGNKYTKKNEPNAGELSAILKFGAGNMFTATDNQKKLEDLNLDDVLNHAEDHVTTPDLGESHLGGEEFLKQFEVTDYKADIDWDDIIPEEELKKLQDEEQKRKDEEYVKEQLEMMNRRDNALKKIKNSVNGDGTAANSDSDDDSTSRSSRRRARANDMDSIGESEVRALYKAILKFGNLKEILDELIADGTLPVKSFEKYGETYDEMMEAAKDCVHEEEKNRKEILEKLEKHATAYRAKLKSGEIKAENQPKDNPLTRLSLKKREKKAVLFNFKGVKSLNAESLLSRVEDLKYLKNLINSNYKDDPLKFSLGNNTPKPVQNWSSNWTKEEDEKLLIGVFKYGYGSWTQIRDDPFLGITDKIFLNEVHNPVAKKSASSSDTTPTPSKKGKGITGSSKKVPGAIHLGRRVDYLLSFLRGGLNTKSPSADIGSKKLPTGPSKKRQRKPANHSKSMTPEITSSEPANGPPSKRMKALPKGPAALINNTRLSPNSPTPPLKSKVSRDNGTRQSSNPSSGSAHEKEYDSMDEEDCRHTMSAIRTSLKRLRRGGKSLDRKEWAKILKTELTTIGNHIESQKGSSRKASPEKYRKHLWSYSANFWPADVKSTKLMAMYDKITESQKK

Chain of Protein translocase subunit SecA (Escherichia coli (strain K12)) (P10408 whole entry): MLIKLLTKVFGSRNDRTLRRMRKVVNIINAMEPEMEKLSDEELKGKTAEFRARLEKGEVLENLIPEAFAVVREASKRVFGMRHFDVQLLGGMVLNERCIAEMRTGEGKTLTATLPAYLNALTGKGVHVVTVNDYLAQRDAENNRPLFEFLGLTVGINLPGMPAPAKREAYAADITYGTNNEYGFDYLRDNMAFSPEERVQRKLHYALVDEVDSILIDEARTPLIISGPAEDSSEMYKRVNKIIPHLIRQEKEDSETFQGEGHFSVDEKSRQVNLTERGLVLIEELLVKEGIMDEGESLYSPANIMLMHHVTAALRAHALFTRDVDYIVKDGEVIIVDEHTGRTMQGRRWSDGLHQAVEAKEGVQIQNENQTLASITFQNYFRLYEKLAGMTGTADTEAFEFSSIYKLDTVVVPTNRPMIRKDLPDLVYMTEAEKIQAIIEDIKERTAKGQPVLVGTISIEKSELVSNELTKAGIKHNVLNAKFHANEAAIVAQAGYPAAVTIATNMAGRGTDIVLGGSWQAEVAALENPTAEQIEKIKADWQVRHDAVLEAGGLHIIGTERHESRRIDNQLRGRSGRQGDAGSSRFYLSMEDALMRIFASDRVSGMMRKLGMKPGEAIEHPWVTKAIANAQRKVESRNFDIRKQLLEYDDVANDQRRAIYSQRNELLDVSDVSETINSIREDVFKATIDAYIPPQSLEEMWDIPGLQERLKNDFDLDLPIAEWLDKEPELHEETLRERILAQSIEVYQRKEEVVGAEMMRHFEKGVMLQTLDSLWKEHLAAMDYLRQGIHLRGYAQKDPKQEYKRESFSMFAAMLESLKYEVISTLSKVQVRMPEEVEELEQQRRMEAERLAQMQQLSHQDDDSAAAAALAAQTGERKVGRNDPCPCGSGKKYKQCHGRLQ
Chain of Sialic acid-binding Ig-like lectin 9 (Homo sapiens) (Q9Y336 whole entry): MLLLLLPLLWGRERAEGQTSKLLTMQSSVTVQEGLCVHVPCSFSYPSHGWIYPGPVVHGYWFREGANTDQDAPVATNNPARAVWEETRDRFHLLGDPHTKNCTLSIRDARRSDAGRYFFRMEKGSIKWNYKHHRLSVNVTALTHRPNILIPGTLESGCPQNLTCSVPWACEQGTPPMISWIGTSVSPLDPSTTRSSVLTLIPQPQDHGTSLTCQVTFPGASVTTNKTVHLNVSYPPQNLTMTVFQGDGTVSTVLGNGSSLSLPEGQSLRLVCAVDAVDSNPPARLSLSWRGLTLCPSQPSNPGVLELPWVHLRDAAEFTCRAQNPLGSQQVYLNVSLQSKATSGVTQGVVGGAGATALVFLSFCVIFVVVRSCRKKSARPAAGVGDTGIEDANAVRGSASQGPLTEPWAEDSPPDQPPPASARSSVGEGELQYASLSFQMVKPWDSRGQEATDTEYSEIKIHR

Turning to `O=C(NCCc1coc(-c2ccc(F)cc2)n1)NC1CCC(O)CC1` (stereo not given), the Percent Effect in [1] is -5.41%; in assay [2], 21.3%; in assay [3], 5.86%; in the assay with Trypanosoma cruzi, 5.82%; in [4] it was -0.887%; in [5], 15.7%. Moreover, the Percent Effect in the assay listed under Homo sapiens was 6.59%; in assay [6], 5.79%; in [7] it was 15.4%; in assay [8], -15.6%.
As to `CC(Cn1cccn1)NC(=O)Cc1cccs1` (stereo not given), the Percent Effect is -0.712% in assay [1]; 16% in [2]; 1.17% in assay [3]; 3.41% in the assay on Trypanosoma cruzi; 3.99% in [4]; 6.36% in assay [5]. Besides, the Percent Effect was 28.8% in the assay listed under Homo sapiens, 0.526% in assay [6], 7.69% in assay [7] and -16% in assay [8].
Turning to `O=C(N1CCC(Nc2cccnn2)CC1)C1(c2ccc(F)cc2)CC1`, the Percent Effect was -2.8% in assay [1]; 7.79% in assay [2]; 9.36% in assay [3]; -1.68% in the assay on Trypanosoma cruzi; -2.25% in assay [4]; 1.4% in [5]. For the same compound, the Percent Effect in the assay listed under Homo sapiens was 10.5%; in assay [6], 4.9%; in [7] it was 9.41%; in assay [8], -1.2%.
With `O=C(C1CCCC1)N1CCC2(CC1)COCCN2CC1CC1`, the Percent Effect in assay [1] was -2.73%; in assay [2], 16.9%; in [3], -2.04%; in the assay on Trypanosoma cruzi, -1.31%; in [4] it was 5.02%; in assay [5], 10%. Further, the Percent Effect in the assay filed under Homo sapiens is 9.54%; in [6], 11.6%; in assay [7] it was 15%; in [8] it was -9.88%.
`CCn1ccnc1CN(C)CC1CCCN1c1cccnn1` (stereo not given): the Percent Effect in [1] is -2.58%; in assay [2] it was 2.67%; in assay [3], -5.89%; in the assay on Trypanosoma cruzi, 0%; in [4], 0.887%; in assay [5], 20.8%. Besides, the Percent Effect in the assay listed under Homo sapiens was 6.16%; in assay [6], 5.79%; in assay [7], 12.8%; in assay [8] it was -11.5%.
Regarding `O=C(NCC1CC1)C1=NOC2(CCN(S(=O)(=O)c3cccs3)C2)C1` (stereo not given), the Percent Effect is -2.62% in assay [1]; -3.9% in assay [2]; 6.57% in assay [3]; -1.85% with Trypanosoma cruzi; -3.64% in assay [4]; 3.79% in assay [5]. Further, the Percent Effect is -1.32% in the assay listed under Homo sapiens, -0.526% in assay [6], -2.56% in assay [7] and 0.639% in assay [8].
Turning to `Cc1cccc(CN2C(=O)CCC23CCN(c2ncc(F)cn2)CC3)n1`, the Percent Effect in assay [1] was -5.56%; in assay [2] it was 16.9%; in assay [3], -3.32%; in the assay on Trypanosoma cruzi, -1.13%; in assay [4], 5.02%; in [5] it was 0.258%. Besides, the Percent Effect is -16% in the assay listed under Homo sapiens, 11.6% in [6], 15% in assay [7] and -8.12% in [8].
`O=C(C1CC1)N1CC[C@H](O)[C@@H]1Cc1ccccc1`: the Percent Effect is -7.5% in assay [1]; 3.9% in assay [2]; -3.5% in assay [3]; -0.75% in the assay on Trypanosoma cruzi; 1.37% in assay [4]; 1.8% in assay [5]. Moreover, the Percent Effect was -8.68% in the assay filed under Homo sapiens, 2.9% in [6], 2.5% in assay [7] and -12.8% in [8].
For the compound `Cc1cc2c(cc1C(=O)N1CC[C@H](CO)[C@@H](O)C1)OCCO2`, the Percent Effect was -9.1% in assay [1]; 2.7% in [2]; 2.86% in assay [3]; 4.37% in the assay on Trypanosoma cruzi; 1.05% in [4]; 8.22% in assay [5]. Moreover, the Percent Effect in the assay filed under Homo sapiens was -0.0662%; in assay [6], 4.79%; in assay [7], 12.2%; in [8], -4.74%.
In the case of `O=C(c1ccc(F)cc1)N1CCC2(CCCN2CC2CC2)CC1`, the Percent Effect in assay [1] is -2.9%; in assay [2] it was 9.09%; in assay [3] it was -6.13%; in the assay on Trypanosoma cruzi it was -6.57%; in [4] it was 5.94%; in assay [5] it was 14%. Besides, the Percent Effect in the assay filed under Homo sapiens was 11.5%; in assay [6], 0.966%; in [7], 0%; in assay [8], -3.47%.
For `CCc1nc(C2CCCN2CCn2cncn2)no1` (stereo not given), the Percent Effect was -1.22% in assay [1]; 5.2% in assay [2]; 7.59% in assay [3]; -0.187% with Trypanosoma cruzi; 3.07% in assay [4]; 3.86% in [5]. In addition, the Percent Effect in the assay listed under Homo sapiens is 1.29%; in [6] it was 1.96%; in [7], 7.06%; in assay [8] it was -4.93%.
As to `Cc1ccc(OCC(O)CN2CCC(Cn3cccn3)CC2)cc1` (stereo not given), the Percent Effect in assay [1] is -0.525%; in [2] it was 7.79%; in assay [3] it was 7.42%; in the assay with Trypanosoma cruzi it was 0.373%; in assay [4], 4.3%; in [5], 7.89%. In addition, the Percent Effect in the assay listed under Homo sapiens was -3.3%; in assay [6], 10.8%; in assay [7], 23.5%; in assay [8], -5.78%.

The values are drawn from ChEMBL document CHEMBL3988442, “University of Dundee, Small-Polar-MMV Screening Library” (2021).
